Experimental data reported in PubChem BioAssay (Tox21).
Records with an inconclusive call do not appear. A call without a number means that no potency is given here. Calls of active or inactive are those of the source. The call rests on the fitted dose curve; in most records, active means well fitted activation curve with a large enough effect in the signal ratio in the repeat runs, with a control signal flat (not every such curve was filed as active); inconclusive means weak or mixed curves; inactive means flat fitted curve, though single readings scatter; the % refers to the signal ratio.

Assay: qHTS assay for small molecule activators of the heat shock response signaling pathway (AID 743210)
Details: HeLa HSE-bla reporter, beta-lactamase ratio, 5 h; series mostly up to 62.6 µM
Summary of the method: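 HSE-bla HeLa cells (beta-lactamase reporter under heat shock response elements), plated overnight, then exposed to compounds 5 h at 37 C; LiveBLAzer B/G FRET substrate added, 2.5 h at room temperature, fluorescence intensity read.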

Row | SMILES | Potency
1 | CCCCCON=O | inactive
2 | [O-][Cl+3]([O-])([O-])O | inactive
3 | CCC1(CC)C(=O)N=C(O)NC1=O | inactive
4 | O=c1c2ccccc2c(=O)c2c1cc(Cl)c1[nH]c3c([nH]c12)c(Cl)cc1c(=O)c2ccccc2c(=O)c13 | inactive
5 | CNC(C)(C)Cc1ccccc1 | inactive
6 | O=P(Cl)(Cl)Cl | inactive
7 | CN1[C@@H]2CC[C@H]1CC(O)C2 (some centres not stated) | inactive
